According to the supplement of paper PMC10933113:
A number with no mark means an inactive call.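 How the source made its calls: active = curve rank above 3; inactive = curve rank 0.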

System: KeratinoSens (HaCaT ARE-luciferase) cells
Test: Nrf2/ARE luciferase activation call in qHTS KeratinoSens assay (1 = active, 0 = inactive)

| SMILES | Nrf2/ARE luciferase activation call |
| --- | --- |
| CC[N+]1(C)CCCC1.O=S(=O)([N-]S(=O)(=O)C(F)(F)F)C(F)(F)F | not active ARE inducer (skin sensitizer alert) |
| CCC[N+]1(C)CCCC1.O=S(=O)([N-]S(=O)(=O)C(F)(F)F)C(F)(F)F | not active ARE inducer (skin sensitizer alert) |
| O=C(O)CC(O)(CC(=O)O)C(=O)O.Oc1cccc2cccnc12 | active ARE inducer (skin sensitizer alert) |
| CCCCCCCCCCCCOS(=O)(=O)O.OCCN(CCO)CCO | not active ARE inducer (skin sensitizer alert) |
| CCN(CC)CCc1c[nH]c2ccccc12.CCN(CC)CCc1c[nH]c2ccccc12.O=C(O)/C=C/C(=O)O | not active ARE inducer (skin sensitizer alert) |
| CCCCCCCCn1cc[n+](C)c1.O=S(=O)([N-]S(=O)(=O)C(F)(F)F)C(F)(F)F | not active ARE inducer (skin sensitizer alert) |
| O=C(O)c1ccccc1O.OCCN(CCO)CCO | not active ARE inducer (skin sensitizer alert) |
| CCCC[N+](C)(CCCC)CCCC.O=S(=O)([N-]S(=O)(=O)C(F)(F)F)C(F)(F)F | not active ARE inducer (skin sensitizer alert) |
| CCCCCCn1cc[n+](C)c1.O=S(=O)([N-]S(=O)(=O)C(F)(F)F)C(F)(F)F | not active ARE inducer (skin sensitizer alert) |
